Source: the supplement of paper PMC6555819

Key:
Test in all cases: PBM binding z-score (relative to random genomic background probes); higher = stronger binding; sequences stand for … in GC…GCGATTGACAGCGTAGAATGAAGG
[1] = system: FXR:RXRa (NR concentration 270 nM, RXRa partner concentration 90 nM)
Summary of the method: (§1)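 Scanned fluorescence from custom Agilent 4×180K protein-binding microarrays was regression-normalized. Binding z-scores use random background probes as reference. Ligand-free nuclear receptor dimers were incubated on the arrays for 1 h and detected with antibodies against each partner (one per run).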

[2] = system: LXRa:RXRa (NR concentration 270 nM, RXRa partner concentration 90 nM)
Summary of the method: as §1

[3] = system: LXRa homodimer (NR concentration 270 nM)
Summary of the method: as §1

[4] = system: LXRb:RXRa (NR concentration 270 nM, RXRa partner concentration 90 nM)
Summary of the method: as §1

[5] = system: LXRb homodimer (NR concentration 270 nM)
Summary of the method: as §1

[6] = system: PPARa:RXRa (NR concentration 270 nM, RXRa partner concentration 90 nM)
Summary of the method: as §1

[7] = system: PPARg:RXRa (NR concentration 180 nM, RXRa partner concentration 90 nM)
Summary of the method: as §1

[8] = system: PPARg:RXRa 270nM:90nM, anti-RXR (NR concentration 270 nM, RXRa partner concentration 90 nM)
Summary of the method: as §1

[9] = system: PPARg:RXRa 30nM:10nM, anti-RXR (NR concentration 30 nM, RXRa partner concentration 10 nM)
Summary of the method: as §1

[10] = system: PPARg:RXRa 90nM:30nM, anti-RXR (NR concentration 90 nM, RXRa partner concentration 30 nM)
Summary of the method: as §1

Row | Sequence | PBM binding z-score [1] | PBM binding z-score [2] | PBM binding z-score [3] | PBM binding z-score [4] | PBM binding z-score [5] | PBM binding z-score [6] | PBM binding z-score [7] | PBM binding z-score [8] | PBM binding z-score [9] | PBM binding z-score [10]
1 | GCTTGTATATCAAGGTTAAGAAAGACTAAGCTAA | 0.268 | 1.1 | -0.0678 | 0.659 | -0.396 | 1.19 | 0.639 | 0.798 | 0.189 | 0.527
2 | CCGACTGGGGCATAAGGTGACCATAAGCCAGCCC | -0.111 | -0.426 | -0.561 | -0.432 | -1.62 | 1.3 | 2.04 | 2.92 | 0.757 | 2.38
3 | CCTACTGGGCAAAGGTCATTGATCAGTCAAAGCA | 4.96 | 5.6 | 3.49 | 4.8 | 0.805 | 5.63 | 8.03 | 7.54 | 5.9 | 7.6
4 | CCGACTGGGGCAAAGGTTACCAGACTCAGTACGA | 1.56 | 1.7 | -0.36 | 1.99 | -1.21 | 5.91 | 10.5 | 8.66 | 8.75 | 9.25
5 | CGTCAGAGTTCAACTAAGGTAACGTAAAGCACGC | 6.8 | 5.7 | 3.39 | 3.95 | 1.39 | 4.78 | 3.46 | 3.98 | 1.19 | 2.53
6 | CCTCGGTGGACAGAAGGTCAGAGCTGTCCGCTTT | 1.33 | 1.62 | -0.089 | 0.847 | -0.688 | 1.75 | 0.418 | 2.42 | -0.194 | 1.62
7 | GCGACAGGGGCAAAGCAGGTTACCATAAGGTTGG | 0.475 | 1.06 | -0.402 | 0.691 | -0.988 | 1.41 | 0.589 | 0.106 | -0.427 | -0.446
8 | TCGAGTAGGATAGTCGGGGCATTCAGCCAACATA | -0.379 | -0.526 | -0.613 | -0.239 | -0.624 | -0.194 | -0.199 | 0.184 | 0.98 | 0.413
9 | GCTTACGGGTCAAAGGTGATAGCATGAATAGAAT | 6.24 | 4.59 | 0.0435 | 4.64 | 0.353 | 6.57 | 10.2 | 8.54 | 7.83 | 9.26
10 | ATATCTAGGTTACATCCGGGTCATTCAGGCTATG | 2.52 | 4.41 | 1.93 | 3.04 | 1.64 | 4.41 | 6 | 5.11 | 2.4 | 4.09
11 | GCTAGGTGGTCAGTAAAAGGTCACACACCGGTCG | 3.63 | 4.57 | 4.44 | 4.2 | 0.699 | 4.56 | 2.78 | 4.14 | 1.72 | 3.51
12 | AGAATGAGGTTAAGATAAGGGAAACAGAATACAT | 2.28 | 2.29 | 0.217 | 1.88 | 0.218 | 3.48 | 2.73 | 2.29 | 0.99 | 1.69
13 | CCTACTGGGCCAAAAAGGTCATGGATGCCGATAA | 3.67 | 4.35 | 2.1 | 4.13 | -0.189 | 5.2 | 4.16 | 4.82 | 1.68 | 3.88
14 | ATACCAAGGAGATCGTGAGGTCGTTGATACTAAC | 0.608 | 0.359 | 0.339 | 0.531 | -0.481 | 0.547 | 0.375 | -0.542 | -0.0699 | -0.394
15 | CGTCCAAGGTCAGAGAGTTCAGTGAATGCCGAGT | 5.22 | 4.79 | 3.36 | 3 | -0.278 | 3.89 | 2.14 | 2.83 | 0.445 | 1.82
16 | TCTAGTTGGTCACGGAGATCACACACGACGGGTA | 0.323 | 0.174 | 0.394 | 0.575 | 0.153 | 0.929 | 1.16 | 2.06 | 2.93 | 2.31
17 | CGTCCAAGGTCTATGCTAGGTCAGTGAAAGCATT | 0.1 | 5.48 | 0.995 | 2.27 | -0.26 | 0.535 | -0.39 | -0.288 | -0.641 | -0.388
18 | CGTCCCAGGTCAAGGTCAGTGAAAGAGACTCGAA | 6.02 | 4.67 | 1.45 | 3.68 | 0.553 | 5 | 4.32 | 4.51 | 1.14 | 3.02
19 | GCTAGGAGGACAAGGTCAGAGCTTTGTCCGTAGA | 1.46 | 1.37 | -0.572 | 0.865 | -0.916 | 2.36 | 0.985 | 1.44 | -0.224 | 0.93
20 | CATTACGGGTCACGAGGTTATAGCACGACGAGCG | 7.14 | 6.04 | 2.06 | 4.56 | 1 | 6.33 | 8.49 | 7.3 | 4.45 | 6.59
21 | CCTCAGAGGACAGAAGGTCAGAGCTGTCCGCTTT | 1.31 | 1.63 | -0.13 | 1.24 | -0.707 | 2.19 | 0.358 | 0.634 | -0.132 | 0.513
22 | TAGCCTAGCTCAGATCGGGCCAGTATACGCTATA | -0.961 | -1.35 | -1.07 | -1.25 | -1.34 | -1.21 | -0.0455 | -0.972 | -0.749 | -0.992
23 | CAAACTAGGTCATGAGGTCAAAGTCCGCTTCCCG | 6.96 | 6.16 | 5.21 | 4.92 | 1.82 | 6.48 | 9.89 | 8.16 | 6.58 | 8.76
24 | TGAATGAGGTTATAAGATCAGGGAGCGTTGCAAA | 1.22 | 1.19 | -0.626 | 0.707 | -0.471 | 2.63 | 1.63 | 1.91 | 0.643 | 1.55
